Assay results from paper PMC4336329 (PLoS ONE, 2015).
Among all 310,000 compounds or so, about 14,000 (4.5%) showed an effect of 50% or more. The effect is printed as a negative number. What follows is part of a selection rich in strong results, with near analogues and random picks from the rest.

Target: human ether-à-go-go-related gene (hERG) potassium channel (human, UniProt Q12809)
Assay: primary screen, population patch clamp on CHO cells stably expressing hERG; higher = less effect of the substance
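Note: peak tail current of the secondary pulse compared with the same well before compound.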

Chain of human ether-à-go-go-related gene (hERG) potassium channel (Q12809 whole entry, looked up): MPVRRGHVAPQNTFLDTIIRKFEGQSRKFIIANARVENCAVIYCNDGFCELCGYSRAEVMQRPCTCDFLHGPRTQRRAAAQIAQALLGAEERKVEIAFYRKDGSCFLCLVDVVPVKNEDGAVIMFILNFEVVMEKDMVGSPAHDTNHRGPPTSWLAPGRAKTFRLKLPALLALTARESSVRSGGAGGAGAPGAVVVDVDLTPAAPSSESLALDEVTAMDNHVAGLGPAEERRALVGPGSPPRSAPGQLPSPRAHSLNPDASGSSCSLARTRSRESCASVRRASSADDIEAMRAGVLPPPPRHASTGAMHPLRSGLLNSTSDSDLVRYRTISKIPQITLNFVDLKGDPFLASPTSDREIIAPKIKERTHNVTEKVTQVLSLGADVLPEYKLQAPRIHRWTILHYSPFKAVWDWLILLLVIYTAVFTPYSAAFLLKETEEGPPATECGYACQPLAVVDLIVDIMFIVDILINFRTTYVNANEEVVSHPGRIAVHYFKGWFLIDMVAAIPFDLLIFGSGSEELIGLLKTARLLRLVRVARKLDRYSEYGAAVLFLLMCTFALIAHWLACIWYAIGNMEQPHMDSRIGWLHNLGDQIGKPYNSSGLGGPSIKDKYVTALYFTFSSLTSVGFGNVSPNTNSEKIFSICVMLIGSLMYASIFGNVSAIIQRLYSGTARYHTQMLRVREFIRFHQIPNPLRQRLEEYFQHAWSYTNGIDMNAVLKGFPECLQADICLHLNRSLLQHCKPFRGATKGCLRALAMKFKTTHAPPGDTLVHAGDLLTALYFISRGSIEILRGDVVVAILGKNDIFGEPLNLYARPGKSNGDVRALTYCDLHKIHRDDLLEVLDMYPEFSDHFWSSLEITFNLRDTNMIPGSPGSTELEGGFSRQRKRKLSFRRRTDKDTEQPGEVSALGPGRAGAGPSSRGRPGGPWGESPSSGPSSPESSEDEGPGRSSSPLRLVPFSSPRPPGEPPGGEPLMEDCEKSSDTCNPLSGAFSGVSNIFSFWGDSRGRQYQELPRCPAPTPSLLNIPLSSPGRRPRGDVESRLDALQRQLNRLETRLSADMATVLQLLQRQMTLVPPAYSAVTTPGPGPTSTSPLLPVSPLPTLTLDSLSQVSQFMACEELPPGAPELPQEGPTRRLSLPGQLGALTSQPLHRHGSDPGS

Going from `Cc1nn(Cc2n[nH]c(=S)n2Cc2ccccc2)c(C)c1Cl` to `S=c1[nH]nc(CSCCOc2ccccc2)o1`, the “hERG current change (%, negative = inhibition) at 10uM” value falls from 14% to 8.24%.

First: OCCC1CN(Cc2cc3c(cc2Cl)OCO3)CCN1Cc1ccccc1 (centres unmarked)
Second: CCOc1ccc(CN2CCN(Cc3cc4c(cc3Cl)OCO4)CC2CCO)cc1 (centres unmarked)
The “hERG current change (%, negative = inhibition) at 10uM” value of the first is higher: -45.3% for the first, -73.3% for the second.

Going from `CC(C)N1CCC(N2CCN(Cc3cc4c(cc3Cl)OCO4)CC2CCO)CC1` (centres unmarked) to `OCCC1CN(Cc2cc3c(cc2Cl)OCO3)CCN1C1CCCC1` (centres unmarked), the “hERG current change (%, negative = inhibition) at 10uM” value falls from -18.5% to -50.8%.

Going from `CC(C)CN1CCN(Cc2cccc3c2OCO3)CC1CCO` (centres unmarked) to `CC(C)N1CCN(Cc2cccc3c2OCO3)CC1CCO` (centres unmarked), the “hERG current change (%, negative = inhibition) at 10uM” value rises from -1.45% to -0.928%.

Going from `OCCC1CN(Cc2cccc3c2OCO3)CCN1Cc1ccccc1` (centres unmarked) to `Cc1ccc(CN2CCN(Cc3cccc4c3OCO4)CC2CCO)cc1` (centres unmarked), the “hERG current change (%, negative = inhibition) at 10uM” value falls from -3.38% to -51.2%.

First: CC(C)N1CCN(Cc2cc3c(cc2Cl)OCO3)CC1CCO (centres unmarked)
Second: CC(C)=CCN1CCN(Cc2cccc3c2OCO3)CC1CCO (centres unmarked)
The “hERG current change (%, negative = inhibition) at 10uM” value of the first is higher: -2.34% for the first, -12.6% for the second.

Compared with `CCOc1ccc(CN2CCN(Cc3cccc4c3OCO4)CC2CCO)cc1` (centres unmarked), `CCOc1ccccc1CN1CCN(Cc2cccc3c2OCO3)CC1CCO` (centres unmarked) is higher in “hERG current change (%, negative = inhibition) at 10uM” value: -77.4% for the first, -62.6% for the second.

Compared with `OCCC1CN(Cc2cccc3c2OCO3)CCN1C1CCCC1` (centres unmarked), `Cc1cc([N+](=O)[O-])nn1CC(=O)N(C)C1CCCCC1` is higher in “hERG current change (%, negative = inhibition) at 10uM” value: -20.4% for the first, -18.6% for the second.

First: COc1ccc(C2/C=C\CN(CC(C)C)CC(=O)N2Cc2ccc(F)cc2)cc1 (centres unmarked)
Second: COc1ccc(CN(Cc2cccnc2)S(=O)(=O)c2ccc(-n3cnnn3)c(OC)c2)cc1
The “hERG current change (%, negative = inhibition) at 10uM” value of the first is higher: -6.03% for the first, -46.7% for the second.

Compared with `O=C(Nc1ccccc1Cl)C1CCN(S(=O)(=O)c2cccc3nonc23)CC1`, `CN(c1cccc(NC(=O)CCSc2ccccc2)c1)S(C)(=O)=O` is lower in “hERG current change (%, negative = inhibition) at 10uM” value: 16% for the first, -28.8% for the second.

Going from `CC(=O)c1c(C)oc2ccc(N(C(C)=O)S(=O)(=O)c3cccc([N+](=O)[O-])c3)cc12` to `COC(=O)c1cn(NC(=O)Cc2cccc(OC)c2)c(=O)c2ccccc12`, the “hERG current change (%, negative = inhibition) at 10uM” value rises from 8.76% to 12%.

First: N#C/C(=C(/O)CN1C(=O)c2ccccc2C1=O)c1nc2ccccc2[nH]1
Second: O=C1CC(c2ccccc2)Cc2nc(N3CCc4ccccc4C3)ncc21 (centres unmarked)
The “hERG current change (%, negative = inhibition) at 10uM” value of the first is higher: 11.6% for the first, -2.75% for the second.

First: COc1cc(S(=O)(=O)N(Cc2cccnc2)Cc2cccc(OC)c2OC)ccc1-n1cnnn1
Second: COc1ccccc1CN(Cc1cccnc1)S(=O)(=O)c1ccc(-n2cnnn2)c(OC)c1
The “hERG current change (%, negative = inhibition) at 10uM” value of the first is higher: -46.5% for the first, -63% for the second.

First: COc1cc(S(=O)(=O)N(Cc2cccnc2)Cc2ccco2)ccc1-n1cnnn1
Second: COc1cc(S(=O)(=O)N(Cc2ccc(C)cc2)Cc2ccco2)ccc1-n1cnnn1
The “hERG current change (%, negative = inhibition) at 10uM” value of the first is lower: -52.3% for the first, 2.53% for the second.

First: COc1ccccc1CN(Cc1ccco1)S(=O)(=O)c1ccc(-n2cnnn2)c(OC)c1
Second: COc1ccc(NC(=O)C2CC2)cc1-n1cnnn1
The “hERG current change (%, negative = inhibition) at 10uM” value of the first is higher: 7.21% for the first, 5.86% for the second.

Going from `CC(C)C[C@H](NC(=O)c1nc[nH]c1C(=O)N1CC[NH2+]CC1)C(=O)OCc1ccccc1.[Cl-]` to `CN(C)S(=O)(=O)c1cccc(NC(=O)CNCC2CCCCC2)c1.O=C(O)C(=O)O`, the “hERG current change (%, negative = inhibition) at 10uM” value falls from 20.5% to -1.77%.

Going from `COc1ccc(C2C3=C(CCCC3=O)N(CC(=O)O)C3=C2C(=O)CCC3)cc1Cl` to `O=C1c2ccccc2NC(c2ccc3c(c2)OCCO3)N1c1ccc2c(c1)OCCO2` (centres unmarked), the “hERG current change (%, negative = inhibition) at 10uM” value falls from 23.8% to 10.9%.

Going from `Cc1ccc(NC(=O)/C=C\C(=O)O)c([N+](=O)[O-])c1` to `Cc1ccc(NC(=O)/C=C/C(=O)O)c([N+](=O)[O-])c1`, the “hERG current change (%, negative = inhibition) at 10uM” value falls from 21.4% to -67%.

Compared with `Cc1cc(NC(=O)/C=C\C(=O)O)c([N+](=O)[O-])cc1C`, `Cc1ccc2nc(SCC(=O)N3c4ccccc4CC3C)c(C)cc2c1` (centres unmarked) is lower in “hERG current change (%, negative = inhibition) at 10uM” value: 11.6% for the first, 7.54% for the second.

Compared with `COc1cccc(NC(=S)N(CCCN2CCN(C)CC2)Cc2ccco2)c1`, `Cc1cc(NC(=S)N(CCCN2CCN(C)CC2)Cc2ccco2)ccc1Cl` is lower in “hERG current change (%, negative = inhibition) at 10uM” value: -36.2% for the first, -68.2% for the second.

Compared with `CCN1CCN(CCCN(Cc2ccco2)C(=S)Nc2ccc(Cl)c(C)c2)CC1`, `CCN1CCN(CCCN(Cc2ccco2)C(=S)Nc2ccc(C)c(Cl)c2)CC1` is higher in “hERG current change (%, negative = inhibition) at 10uM” value: -74.8% for the first, -64.8% for the second.

Going from `Cc1ccc(NC(=S)N(CCCN2CCOCC2)Cc2ccco2)cc1Cl` to `Cc1cccc(NC(=S)N(CCCN2CCOCC2)Cc2ccco2)c1`, the “hERG current change (%, negative = inhibition) at 10uM” value rises from -36.6% to -29.9%.
